# Source: PubChem BioAssay AID1117361 (Southern Research Institute, 2015)
# Screen size: about 3,600 compounds; about 900 (25%) were called active. The list is a sample of the results. Potency and affinity values are given separately. Unmarked numbers belong to inactive results. How the calls were made is not given here.
# Target: Protein Tat (Human immunodeficiency virus type 1 group M subtype B (isolate HXB2)) (UniProt P04608)
# Assay: inhibitors of Tat binding to TAR RNA, dose response, counter-screen for Vif-APOBEC3G degradation inhibitor project, biochemical, fluorescence polarization, FAM-labeled TAR RNA (AID 1117361)
# Conditions: outcome: dose series up to 100 µM unless noted; series mostly up to 100 µM; inhibition: at the top concentration
Compound,inhibition [%],outcome
Cc1ccc2c(c1)NC(=O)c1cc([N+](=O)[O-])ccc1O2,6.6,–
CCCCn1c(NCc2ccccc2NS(=O)(=O)c2ccc(C)cc2)nc2ccccc21,4.73,–
CCOC(=O)C1=C(c2ccccc2)NC(=O)NC1c1cc(Cl)c(O)c(OC)c1 (stereo unspecified),0.82,–
CCOc1ccc(NC(=O)C(C)SC(N)=O)cc1 (stereo unspecified),–,inactive
CCOc1cc(/C=C2/C(=O)N(c3ccccc3)N=C2C)ccc1OC(=O)c1ccco1,0.68,–
O=C(NC1CCN(C(=S)NCc2ccco2)CC1)C12CC3CC(CC(C3)C1)C2,–,inactive
Cc1[nH]nc2c1C(c1cn[nH]c1-c1ccc(F)cc1)C(C#N)=C(N)O2 (stereo unspecified),9.46,–
COc1ccc2c(c1)O[C@@H](c1ccc3c(c1)OCO3)[C@H](OC(=O)Nc1cc(OC)c(OC)c(OC)c1)C2=O,–,inactive
Cn1cc(Br)c(C(=O)NC2CCCCC2)n1,4.73,–
CCOCCCNC(=S)Nc1ccc2nc(N3CCN(CC)CC3)cc(C)c2c1,7.68,–
Cc1nn(Cc2ccc(Cl)cc2Cl)c(C)c1NC(=O)NC12CC3CC(CC(C3)C1)C2,–,inactive
Cc1c(C)c2ccc(O[C@@H]3O[C@H](CO)[C@H](O)[C@H](O)[C@H]3O)c(C)c2oc1=O,6.35,–
Cn1c(SCC(=O)NC(c2ccccc2)c2ccccc2)nnc1-c1cccs1,3.38,–
O=C(Nc1ccccc1F)c1ccc(S(=O)(=O)NCC2CCCO2)cc1 (stereo unspecified),4.77,–
O=C(Nc1ccc(F)cc1F)c1noc2c1CCC2,–,inactive
CCCC(=O)Nc1ccc(Br)cn1,4.05,–
CC12CCC(C(=O)Nc3ccc(Br)cn3)(OC1=O)C2(C)C (stereo unspecified),–,inactive
CC(C)(C)C1CCC(OC(=O)C[N+]2(C)CCCCC2)CC1 (stereo unspecified),–,inactive
COc1ccc(CNC(=O)C2CCCN(S(=O)(=O)c3c(C)nn(C)c3C)C2)cc1 (stereo unspecified),–,inactive
CCCn1c(Sc2nnnn2-c2ccccc2)n[nH]c1=O,–,inactive
N#Cc1c(-c2ccccc2)nc2n1CCS2,–,inactive
O=C(Nc1nccc(-c2cccs2)n1)c1ccccc1Cl,7.5,–
CCOc1cc(C(=O)Nc2c3c(nn2C(C)(C)C)CS(=O)C3)cc(OCC)c1OCC (stereo unspecified),2.05,–

Compound,inhibition [%],outcome
O=C(CCCN1C(=O)c2ccccc2C1=O)NCC1CCCO1 (stereo unspecified),4.77,–
CCOn1c(=O)c(=O)n(OCc2ccccc2)c2ccccc21,–,inactive
Oc1ccc(Cl)cc1-c1cc(-c2ccccc2)n[nH]1,3.38,–
CN1CCN(C(=O)/C(=C/c2ccc(F)cc2)NC(=O)c2ccccc2)CC1,1,–
O=C(c1ccco1)N1CCN(S(=O)(=O)c2ccc(F)cc2)CC1,10.1,–
Cc1ccc(S(=O)(=O)Nc2ccc3c(c2)c2c(n3S(=O)(=O)c3ccc(C)cc3)CCCC2=O)cc1,–,inactive
CCCNC(=O)c1ccc2c(c1)C1C3CCC(C3)C1C(c1ccccc1)N2 (stereo unspecified),–,inactive
Cc1ccc(S(=O)(=O)NC(CC(C)C)C(=O)N2CCN(C/C=C/c3ccccc3)CC2)cc1 (stereo unspecified),–,inactive
O=C(CNC(=O)c1cccs1)OCC(=O)c1ccc2ccccc2c1,4.05,–
c1ccc(-c2nnc(-c3ccncc3)o2)cc1,0.68,–
O=C(COC(=O)COc1ccc(Cl)cc1Cl)NC1CCCCCC1,2.47,–
O=C(CC1NC(=O)NC1=O)Nc1cccc2ccccc12 (stereo unspecified),2.7,–
CC(NC(=O)CC1Nc2ccccc2NC1=O)c1ccccc1 (stereo unspecified),17.6,–
COc1ccc(NC(=O)c2cc3ccccn3n2)cc1,13.5,–
COc1ccc(OC)c(C2NC(=O)NC(C)=C2C(=O)Nc2ccc(C)cc2)c1 (stereo unspecified),0.68,–
Cc1cccc(C)c1OCCOCCN1CCN(C)CC1,–,inactive
CCN(CC)c1ccc(C(=C2C=CC(=[N+](CC)CC)C=C2)c2ccccc2)cc1,–,inactive
O=C(Nc1nccs1)C1CCCN(S(=O)(=O)c2cccc3cccnc23)C1 (stereo unspecified),–,inactive
Cn1c(C(=O)N[C@@H](C(=O)O)c2ccccc2)cc2cc(Cl)ccc21,29.1,–
COc1ccc2nc(SCC(=O)NN)cc(C)c2c1,4.05,–
Cc1ccc(SCCC(=O)NCc2ccco2)cc1,–,inactive
CC(C)(C)c1nnc(NC(=O)c2ccc(Cl)nc2)s1,–,inactive
N#Cc1ccccc1CN1C(=O)S/C(=C/c2cccn2-c2ccc(C(=O)O)cc2)C1=O,22.4,–

Compound,inhibition [%],outcome
Cc1ccc(C(=O)O)cc1-c1ccc(/C=C2/NC(=O)N(c3ccccc3)C2=O)o1,10.3,–
CCNc1nc(OCCNS(=O)(=O)c2cc(C)ccc2C)nc(N(C)C)n1,2.03,–
COc1ccccc1NC(=O)C(C)NS(=O)(=O)c1ccc(F)cc1 (stereo unspecified),7.5,–
CCc1ccc(OCCNC(=O)c2cccs2)cc1,1.35,–
COc1ccccc1NC(=O)CN(c1ccccc1OC)S(=O)(=O)c1ccccc1,3.3,–
Cc1c(C(=O)NCc2cccnc2)oc2ccccc12,1.35,–
CCc1cccc(NC(=O)CCCCCC2NC(=O)NC2C)c1 (stereo unspecified),–,inactive
COC(=O)C1=C(C)NC(=O)C1(NS(=O)(=O)c1ccc(C)cc1)C(F)(F)F (stereo unspecified),2.05,–
Cc1ccc(C)c(NC(=S)NCc2ccccc2)c1,9.07,–
CN1c2ccsc2/C(=N/NC(=O)c2c(F)cccc2F)CS1(=O)=O,10.2,–
O=C(O)C1=C(C(=O)Nc2ccc(F)c(Cl)c2)CCCC1,10.1,–
COC(=O)CSc1nnc(CNC(=O)c2cccs2)n1-c1cc(OC)ccc1OC,–,inactive
Cc1ccc(NC(=O)CSc2nnc(C3CCCCC3)n2N)cc1F,0.68,–
CCOC(=O)C1CCCN(c2ncnc3c2cnn3-c2ccc(Cl)cc2)C1 (stereo unspecified),29.7,–
CCOc1cccc(NC(=O)C2CCCN(S(=O)(=O)c3ccc(OC)cc3)C2)c1 (stereo unspecified),–,inactive
O=C(O)c1cccc(S(=O)(=O)Nc2ccccc2Cl)c1,–,inactive
COc1cccc(NC(=O)C2CCCN2C(=O)OCc2ccccc2)c1 (stereo unspecified),4.05,–
O=c1nc(N2CCOCC2)nc2n1CCO2,0.68,–
Cc1cc(=O)n2nc(N3CCCC(C(=O)NC4CCC(C)CC4)C3)sc2n1 (stereo unspecified),–,inactive
CN(C)c1nc(OCCNC(=O)COc2ccc(Cl)cc2Cl)nc(N2CCOCC2)n1,–,inactive
CCCCC(=O)Nc1ccc(C(=O)NN2C(=O)c3ccccc3C2=O)cc1,2.73,–
Cc1ccc(NC(=O)CSc2nc(CSc3ccc(C)cc3)cc(=O)[nH]2)cc1,–,inactive
O=C1c2cnc3nc(SCc4ccccc4)nn3c2CC2c3ccccc3CCN12 (stereo unspecified),1.36,–

Compound,inhibition [%],outcome
COc1ccc(S(=O)(=O)NCCSCc2ccco2)cc1Cl,23.9,–
CC(=O)Nc1ccc(S(=O)(=O)Nc2ccc(NC(=O)c3ccco3)cc2)cc1,–,inactive
FC(F)(F)c1cccc(Oc2ccc3c(C(F)(F)F)cc(C(F)(F)F)nc3n2)c1,–,inactive
O=C(Cc1c(F)cccc1Cl)NNC(=O)c1ccccc1Cl,–,inactive
CCc1ccccc1NC(=O)CC(O)(C(=O)OC)C(F)(F)F (stereo unspecified),2.05,–
O=C(CN1C(=O)NC2(CCCCC2)C1=O)NCCC1=CCCCC1,6.76,–
O=C(CN1C(=O)NC2(CCCCCCC2)C1=O)NCc1ccc2c(c1)OCO2,2.03,–
Cc1ccc(C(=O)COC(=O)CNC(=O)Cc2ccccc2)cc1[N+](=O)[O-],–,inactive
O=C(CN1C(=O)NC(c2ccc(F)cc2)C1=O)Nc1ccc2c(c1)OCCO2 (stereo unspecified),1.65,–
O=C(CSc1nnc(-c2cccs2)o1)OC1CCCCC1,–,inactive
CC1=C(C(=O)NCc2ccco2)C2(CCC(C)CC2)OC1=O (stereo unspecified),15,–
O=C1COc2ccc(C(=O)NCc3ccco3)cc2N1,6.76,–
Fc1ccc2[nH]c3c(N4CCc5ccccc5C4)ncnc3c2c1,–,inactive
CC1CCN(C(=O)C2c3ccccc3C(=O)N3CCc4ccccc4C23)CC1 (stereo unspecified),–,inactive
COc1ccc(-n2c(=O)[nH]cc(C(=O)N3CCc4ccccc43)c2=O)cc1,–,inactive
CCOc1ccc(C(=O)NC2CCN(S(=O)(=O)CC)CC2)cc1,5.41,–
CNS(=O)(=O)c1cccc(C(=O)OCc2cc(Cl)cc3c2OCOC3)c1,4.09,–
COCCn1c(SCC(=O)Nc2cc(C)on2)nc2cc(Cl)ccc2c1=O,7.42,–
CCN(CC)CCN=CC1=C(O)CNC1=O,19.6,–
CCOc1ccccc1N1C(=O)c2ccc(C(=O)Nc3cccnc3)cc2C1=O,–,inactive
C[C@H](NC(=O)NCc1cccs1)C(=O)O,14.4,–
CCOC(=O)c1c(C)[nH]c(C)c1C(=O)COC(=O)c1cccc(S(=O)(=O)NC)c1,2.05,–
COc1ccc(NC(=O)/C(C#N)=C/c2ccc(Br)o2)cc1,–,inactive

Compound,inhibition [%],outcome
CCN(c1ccc(NC(=O)COC(=O)c2ccc([N+](=O)[O-])o2)cc1)C(C)C,–,inactive
COc1ccc(NC(=O)/C(C#N)=C/c2ccc(Sc3nncn3C)c([N+](=O)[O-])c2)cc1,–,inactive
CCOC(CCNC(=O)c1cn(C)c(=O)c2c1c1ccccc1n2C)OCC,9.02,–
COc1ccccc1-n1c(SCC(=O)NCc2ccc3c(c2)OCO3)nc2cc([N+](=O)[O-])ccc21,–,inactive
Nc1cc(N)nc(SCc2cc([N+](=O)[O-])cc3c2OCOC3)n1,12.4,–
COCCn1c(N)c(N(Cc2ccccc2)C(=O)C2CCCCC2)c(=O)[nH]c1=O,–,inactive
Cc1ccc(S(=O)(=O)N2CCN(Cc3nc4sc(C)c(C)c4c(=O)[nH]3)CC2)cc1,9.46,–
CCc1ccc(C(=O)Nc2ccc(S(=O)(=O)Nc3nc(C)cc(C)n3)cc2)o1,8.11,–
O=C(NC12CC3CC(CC(C3)C1)C2)c1ccc(S(=O)(=O)N2CCOCC2)cc1,–,inactive
CCn1ncc(Br)c1C(=O)Nc1sc2c(c1C(N)=O)CCC2,14.2,–
CCOC(=O)CNC(=O)Cn1cnc2c(nnn2-c2ccc(F)cc2)c1=O,1.67,–
Cc1nc2nc(COc3ccccc3)[nH]n2c(=O)c1Cc1ccccc1,–,inactive
O=c1cc2c(n[nH]1)CCCC2,7.43,–
O=C(Nc1cccc(Cl)c1)C1=Cc2cc(Cl)ccc2OC1,–,inactive
CCN(CC)S(=O)(=O)c1cccc(NC(=O)/C=C/c2cccc([N+](=O)[O-])c2)c1,6.14,–
COc1ccc(NC(=O)/C=C/c2ccc(S(=O)(=O)N3CCOCC3)cc2)cc1,–,inactive
Cc1ccc(NC(=O)/C=C\C(=O)O)c([N+](=O)[O-])c1,–,inactive
Cc1nc(NC(=O)/C=C/c2ccccc2)sc1C(=O)Nc1ccccc1,4.73,–
O=C(CSc1ncnc2ccccc12)Nc1cccc(S(=O)(=O)N2CCOCC2)c1,0.82,–
